PubChem BioAssay (NCATS)
Inconclusive results are not listed. Unmarked numbers belong to inactive results. Active and inactive are the calls of the source. Calls come from the whole dose curve; as a rule, active = well fitted inhibition curve with a large enough effect; inconclusive = small, poorly fitted or top-dose-only effect; inactive = flat fitted curve, though single readings scatter.

These molecules were tested on Zika virus NS2B-NS3 protease (assay: Primary screen GU AMC qHTS for Zika virus inhibitors (AID 1347154; note: nearly all actives have a fitted effect of over 70% in size;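 for activity change, negative = inhibition: 0% = no-inhibitor control and -100% = no-enzyme control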)). Conditions: Zika NS2B-NS3 unlinked protease, AMC fluorogenic substrate; series mostly up to 54.1 µM; activity change, negative = inhibition: at the top concentration.
Method in brief: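 Fluorogenic AMC-substrate cleavage by noncovalent NS2B-NS3 protease complex (25 nM, pH 8.0 Tris buffer with Tween 20) followed for 15 minutes at room temperature (~20% conversion). Percent inhibition from ex340/em450 signal change, fitted by 4-parameter Hill equation.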
Potency is the fitted concentration of half-maximal effect.

Row | Compound | activity change, negative = inhibition | Potency
1 | C#C[C@]1(O)C=C[C@@H]2[C@@H]3CCC4=CC(=O)CC[C@@H]4[C@H]3CC[C@@]21CC | 10.9% | 
2 | CCC(=O)OC1CCC2C3CCC4=CC(=O)CC[C@@]4(C)C3CC[C@]12C (some centres not stated) | -11.2% | 
3 | CCOCCOC(C)=O | -1.17% [at 104 µM] | 
4 | COC(C)(C)CCCC(C)C/C=C/C(C)=C/C(=O)OC(C)C (configuration not stated) | -0.976% | 
5 | CSCC[C@@H](NC(=O)[C@@H](Cc1ccccc1)NC(=O)CNC(=O)CNC(=O)[C@@H](N)Cc1ccc(O)cc1)C(=O)O | 16.1% | 
6 | CC(C)[C@]12O[C@@H]1[C@@H]1O[C@]13[C@]1(O[C@H]1C[C@@H]1C4=C(CC[C@@]13C)C(=O)OC4)[C@H]2O | 16.3% | 
7 | C1CCC(NC2CCCCC2)CC1 | -4.57% | 
8 | C1=C2CCCN[C@H]2[C@@H]2C[C@H]1[C@@H]1CCCCN1C2 | 10.5% | 
9 | C[C@H]1CCCC=CC2C[C@H](O)C[C@@H]2[C@H](O)C=CC(=O)O1 (some centres not stated) | 4.26% | 
10 | CC(=O)OCC1=C(C(=O)O)N2C(=O)[C@@H](N)[C@@H]2SC1 | 8.58% | 
11 | CN(C)NC(=O)CCC(=O)O | 2.15% | 
12 | O=S(=O)(O)C(F)(F)C(F)(F)C(F)(F)C(F)(F)C(F)(F)C(F)(F)C(F)(F)C(F)(F)F |  | 11.2 µM (active)
13 | CCC1(CCC(C)C)C(=O)NC(=O)NC1=O | 3.05% [at 104 µM] | 
14 | Nc1ccc(Cl)cc1 | -3.17% [at 104 µM] | 
15 | CC(=O)[O][Hg][c]1ccccc1 | 1.78% | 
16 | C[C@@H]1CC[C@H]2[C@@H](C)C(=O)O[C@@H]3O[C@@]4(C)CC[C@H]1[C@]32OO4 | 12.5% | 

Row | Compound | activity change, negative = inhibition | Potency
17 | COc1cc2cc(c1Cl)N(C)C(=O)C[C@H](OC(=O)C(C)C)[C@]1(C)O[C@H]1[C@H](C)[C@@H]1C[C@@](O)(NC(=O)O1)[C@H](OC)C=CC=C(C)C2 | -11.1% | 
18 | O=C(Nc1ccncc1)C(=O)c1cn(Cc2ccc(Cl)cc2)c2ccccc12 | 5.68% | 
19 | CC(O)CN1CCN(CC(=O)[O-])CCN(CC(=O)[O-])CCN(CC(=O)[O-])CC1.[Gd+3] (configuration not stated) | -1.53% | 
20 | CCN1C[C@]2(OC(=O)c3ccccc3NC(C)=O)CC[C@H](OC)[C@@]34[C@H]5CC6[C@@H](OC)C[C@](O)(C(C[C@@H]23)[C@@H]14)[C@@]5(O)[C@@H]6OC | -15.9% | 
21 | CC(O)=C(C#N)C(=O)Nc1cc(Br)ccc1Br | -9.8% | 
22 | O=S(=O)(CC1CS1)c1ccc(Oc2ccccc2)cc1 (configuration not stated) | -4.37% | 
23 | CC1=C(C(=O)O)N2C(=O)[C@@H](N)[C@H]2SC1 | -9.12% [at 25.8 µM] | 
24 | CCC(=O)O[C@@H]1C=C2CCC3C(CCC4(C)C3CC[C@@H]4OC(=O)CC)C2CC1 (some centres not stated) | -9.46% | 
25 | O=[N+]([O-])/N=C1\NCCN1Cc1ccc(Cl)nc1 | -6.44% | 
26 | COCC1(CO)C(=O)C2CCN1CC2 (configuration not stated) | 7.13% | 
27 | COc1cccc2c1[C@]13CCN(CC4CC4)[C@H](C2)[C@]1(OC)CCC(=O)C3 | 15.1% | 
28 | Nc1ccc([N+](=O)[O-])cc1 | -3.84% [at 104 µM] | 
29 | C[C@@H]1[C@H](O)[C@@H](C)C=CC=CCCC=CC=CC=CC=C[C@H](O[C@H]2O[C@@H](C)[C@H](O)[C@@H](N)[C@@H]2O)CC2O[C@](O)(C[C@@H](O)[C@H](O)CC[C@@H](O)C[C@@H](O)C[C@@H](O)CC(=O)O[C@H]1C)C[C@H](O)[C@H]2C(=O)O | 23.9% | 
30 | CC1(C)CC/C(=C/c2ccc(Cl)cc2)C1(O)Cn1cncn1 (configuration not stated) | 4.09% [at 104 µM] | 
31 | C[C@@H]1CC[C@@]2(OC1)O[C@H]1C[C@H]3[C@@H]4CC=C5C[C@@H](O[C@@H]6O[C@H](CO)[C@@H](O[C@@H]7O[C@@H](C)[C@H](O)[C@@H](O)[C@@H]7O)[C@H](O)[C@@H]6O[C@@H]6O[C@@H](C)[C@H](O)[C@@H](O)[C@@H]6O)CC[C@]5(C)[C@@H]4CC[C@]3(C)[C@@H]1[C@H]2C | -0.756% | 
32 | C[C@]12COC(=O)C[C@@H]1CC[C@@H]1[C@H]2CC[C@@]2(C)[C@H]1CC[C@]2(C)O | -4.04% | 
